Assay results from the supplement of paper PMC7156485.

These compounds were tested on TDF (assay: H1.0 immunofluorescence intensity relative to DMSO (% of DMSO); higher = stronger H1.0 induction, active = 120 or more). Conditions: concentration: 10 µM; 24 h.
Outline: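 Compounds were applied at 10 µM for 24 h at 37 °C, in triplicate, to HCC1569 and TDF cells. The cells were then fixed and stained for H1.0, and nuclei were counterstained with DAPI. Nuclear H1.0 intensity or cell number is reported relative to the plate control as a percent, taking the median of replicates. Smoothing for positional effects was applied to HCC1569 values only.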
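Also: TDF is a line of transformed human dermal fibroblasts of mesenchymal origin.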

H1.0 immunofluorescence intensity, inactive:
O=C(C=Cc1ccc(O)cc1)c1ccc(O)cc1O [Isoliquiritigenin] 89.2
N[C@H](CO)C(=O)O [D-Serine] 87.2
COC(=O)c1c(C)[nH]c(C)c1C(=O)c1ccccc1Cc1ccccc1 92.3
CC1=C(C(=O)O)N2C(=O)C(NC(=O)C(N)c3ccccc3)C2SC1 (stereo not given) [Cephalexin hydrate] 102
CCCCCCCCC=CCCCCCCCCC(=O)O [10(Z)-Nonadecenoic acid] 95.6
Cn1c(-c2ccc3c(c2)OCO3)cc(=O)c2ccccc21 [Graveoline] 101
Cn1c(=O)c2c(nc(C=Cc3cccc(Cl)c3)n2C)n(C)c1=O [8-(3-Chlorostyryl)caffeine] 100
CCC(C)n1ncn(-c2ccc(N3CCN(c4ccc(OCC5COC(Cn6cncn6)(c6ccc(Cl)cc6Cl)O5)cc4)CC3)cc2)c1=O (stereo not given) [Itraconazole] 108
Nc1ccc(S(=O)(=O)Nc2ccnn2-c2ccccc2)cc1 [Sulfaphenazole] 89.8
O=C([O-])Cc1ccccc1Nc1c(Cl)cccc1Cl.[Na+] [Diclofenac sodium] 99.1
CC1COC2=C1C(=O)C(=O)c1c2ccc2c1CCCC2(C)C (stereo not given) [Cryptotanshinone] 106
CCCCCCCCCCCCCCCC(=O)NCC(COP(=O)([O-])OCC[N+](C)(C)C)OCC (racemic) [rac-2-Ethoxy-3-hexadecanamido-1-propylphosphocholine] 97.5
Cl.Cl.O=S(=O)(c1cccc2cnccc12)N1CCCNCC1 99.5
CCCCc1ncc(C=C(Cc2cccs2)C(=O)O)n1Cc1ccc(C(=O)O)cc1.CS(=O)(=O)O [Eprosartan mesylate] 96.4
CN(Cc1cnc2nc(N)nc(N)c2n1)c1ccc(C(=O)NC(CCC(=O)O)C(=O)O)cc1 (single isomer, unassigned; (-)) [(-)Amethopterin] 106
COc1cc(C=CC(=O)CC(=O)C=Cc2ccc(O)c(OC)c2)ccc1O [Curcumin] 106
CN1CCc2cccc3c2C1Cc1ccc(O)c(O)c1-3.Cl (stereo not given) [Apomorphine hydrochloride hemihydrate] 94.8
Nc1nc(Nc2ccccc2)nc2c1ncn2C1OC(CO)C(O)C1O (stereo not given) [2-Phenylaminoadenosine] 90
O=C(O)C1=CC(=C(c2ccc(O)c(C(=O)O)c2)c2ccc(O)c(C(=O)O)c2)C=CC1=O [Aurintricarboxylic acid] 89.4
O=C(O)CCCC=CCC1C(O)CC(O)C1C=CC(O)COc1cccc(C(F)(F)F)c1 (stereo not given) [Fluprostenol] 92.2
CCOC(=O)C=C(C)C=CC=C(C)C=Cc1c(C)cc(OC)c(C)c1C [Etretinate] 101
Cl.O=C1CC2(CCCC2)CC(=O)N1CCCCN1CCN(c2ncccn2)CC1 [Buspirone hydrochloride] 94.3
CN(C)CCCn1cc(C2=C(c3c[nH]c4ccccc34)C(=O)NC2=O)c2ccccc21 115
CC1=C(C)C(=O)C(C(CCCCCC(=O)O)c2ccccc2)=C(C)C1=O (stereo not given) [Seratrodast] 99.3
Nc1nc2ccc(Cl)cc2n2c(-c3ccccc3)nnc12 [8-chloro-1-phenyl[1,2,4]triazolo[4,3-a]quinoxalin-4-ylamine] 93.9
COC1C(OC(=O)C=CC=CC=CC=CC(=O)O)CCC2(CO2)C1C1(C)OC1CC=C(C)C (stereo not given) [Fumagillin] 98.9
CN(C)CCC=C1c2ccccc2CCc2ccccc21.Cl [Amitriptyline.HCl] 99.6
O=C(Cc1ccc(Cl)c(Cl)c1)OCCN1CCCC1.O=C(O)C(=O)O [AC 915 oxalate] 92.1
O=C1NC(C(=O)O)CS1 (stereo not given) [Procysteine] 97.1
O=C([O-])c1cc2cc(Cc3cccnc3)ccc2o1.[Na+] [Furegrelate sodium] 88.5
